Laboratory results published in PubChem BioAssay (EPA / NIEHS).
Inconclusive results are not listed. Where a structure was tested more than once in an assay, its records may differ in their call. Activity calls are given as the source filed them. Rule for the calls, unless noted: active = hit-call score of the fitted dose curve at least 0.9, where 1 is the maximum; inactive = score below 0.9.

Tests used:
[1] = molecular target: human RAR-related Orphan Receptor beta (RORb), RORB (gene 6096) (UniProt Q92753); test: ATG_RORb_TRANS: Attagene TRANS-FACTORIAL HepG2 Assay for human RAR-related Orphan Receptor beta (RORb) (AID 2283010; active = hit-call score of the fitted dose curve at least 0.9, where 1 is the maximum)
Chain of human RAR-related Orphan Receptor beta (RORb), RORB (gene 6096) (Q92753 whole entry, looked up, the tested form may be a part): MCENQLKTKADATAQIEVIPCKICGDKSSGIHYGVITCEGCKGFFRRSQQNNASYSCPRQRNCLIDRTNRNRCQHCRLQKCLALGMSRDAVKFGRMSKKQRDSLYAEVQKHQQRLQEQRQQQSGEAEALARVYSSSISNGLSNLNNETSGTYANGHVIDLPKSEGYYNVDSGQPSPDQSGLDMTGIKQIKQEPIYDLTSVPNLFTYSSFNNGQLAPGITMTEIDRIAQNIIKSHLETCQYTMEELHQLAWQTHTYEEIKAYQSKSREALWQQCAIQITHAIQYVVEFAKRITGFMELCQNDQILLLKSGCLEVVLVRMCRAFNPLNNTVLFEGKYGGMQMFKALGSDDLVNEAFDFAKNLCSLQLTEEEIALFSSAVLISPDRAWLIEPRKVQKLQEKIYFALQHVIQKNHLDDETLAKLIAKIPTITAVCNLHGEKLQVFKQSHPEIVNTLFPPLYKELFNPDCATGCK
Procedure, shortened: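 Multiplexed transcription-factor reporter assay: HepG2 cells transiently carrying NR-Gal4/GAL4-UAS constructs, 24 h treatment, mRNA quantified by RT-PCR plus capillary electrophoresis fluorescence; activity scored as induction over DMSO.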

[2] = molecular target: human RAR-related Orphan Receptor gamma (RORg), RORC (gene 6097) (UniProt P51449); test: ATG_RORg_TRANS: Attagene TRANS-FACTORIAL HepG2 Assay for human RAR-related Orphan Receptor gamma (RORg) (AID 2283011; active = hit-call score of the fitted dose curve at least 0.9, where 1 is the maximum)
Chain of human RAR-related Orphan Receptor gamma (RORg), RORC (gene 6097) (P51449 whole entry, looked up, the tested form may be a part): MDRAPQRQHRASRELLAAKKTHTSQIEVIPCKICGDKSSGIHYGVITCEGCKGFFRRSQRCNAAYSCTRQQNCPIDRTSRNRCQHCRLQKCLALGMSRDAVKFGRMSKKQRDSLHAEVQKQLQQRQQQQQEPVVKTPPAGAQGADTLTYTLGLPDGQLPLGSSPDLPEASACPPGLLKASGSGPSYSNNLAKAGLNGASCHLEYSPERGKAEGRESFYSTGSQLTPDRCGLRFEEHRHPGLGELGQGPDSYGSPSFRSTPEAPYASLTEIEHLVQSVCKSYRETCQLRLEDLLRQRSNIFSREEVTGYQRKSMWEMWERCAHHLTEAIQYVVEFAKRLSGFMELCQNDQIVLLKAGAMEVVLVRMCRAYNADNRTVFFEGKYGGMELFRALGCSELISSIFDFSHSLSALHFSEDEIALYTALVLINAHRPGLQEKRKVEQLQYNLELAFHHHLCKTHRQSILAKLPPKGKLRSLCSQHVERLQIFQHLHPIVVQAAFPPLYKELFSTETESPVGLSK
Procedure, shortened: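 Activity is scored as increase in GAL4-UAS reporter mRNA over DMSO, detected by fluorescent RT-PCR and capillary electrophoresis in HepG2 cells transiently expressing a RORg-Gal4 chimera, 24 h after dosing.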

[3] = molecular target: human Retinoid X Receptor beta (RXRb), RXRB (gene 6257) (UniProt P28702); test: ATG_RXRb_TRANS: Attagene TRANS-FACTORIAL HepG2 Assay for human Retinoid X Receptor beta (RXRb) (AID 2283013; active = hit-call score of the fitted dose curve at least 0.9, where 1 is the maximum)
Chain of human Retinoid X Receptor beta (RXRb), RXRB (gene 6257) (P28702 whole entry, looked up, the tested form may be a part): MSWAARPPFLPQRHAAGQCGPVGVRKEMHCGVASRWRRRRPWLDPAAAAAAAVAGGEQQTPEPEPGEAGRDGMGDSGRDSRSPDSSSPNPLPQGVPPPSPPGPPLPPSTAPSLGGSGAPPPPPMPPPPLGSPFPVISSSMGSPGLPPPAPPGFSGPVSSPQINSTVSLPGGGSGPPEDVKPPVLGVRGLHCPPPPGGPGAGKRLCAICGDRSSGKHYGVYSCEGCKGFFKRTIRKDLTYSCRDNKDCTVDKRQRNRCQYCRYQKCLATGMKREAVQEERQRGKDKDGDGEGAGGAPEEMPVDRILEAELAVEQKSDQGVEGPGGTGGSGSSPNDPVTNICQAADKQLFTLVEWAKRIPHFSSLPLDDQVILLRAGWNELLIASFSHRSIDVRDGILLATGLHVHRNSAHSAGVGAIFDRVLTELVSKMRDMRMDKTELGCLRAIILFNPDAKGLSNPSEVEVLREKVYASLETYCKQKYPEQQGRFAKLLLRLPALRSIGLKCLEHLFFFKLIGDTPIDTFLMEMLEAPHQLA
Procedure, shortened: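 After a 24 h incubation with test chemical, transfected HepG2 cells carrying NR-Gal4 fusions and GAL4-UAS reporter transcription units yield RNA whose reporter cDNA is FAM-labelled, HpaI-cut and sized by capillary electrophoresis; increases over DMSO are scored.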

[4] = read-out: E-selectin (Homo sapiens) (UniProt P16581); test: BSK_3C_Eselectin: BioMAP Diversity Plus: 3C Assay for Eselectin Biomarker Activity (AID 2283015); settings: primary human endothelial cells (HUVEC); actives raise or lower the signal
Procedure, shortened: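 Human vascular endothelium from umbilical vein is exposed to test chemicals for 24 h. E-selectin levels are read by ELISA and compared with DMSO controls.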

[5] = read-out: Interleukin-1 alpha (IL1a), IL1A (gene 3552); test: BSK_BE3C_IL1a: BioMAP Diversity Plus: BE3C Assay for Interleukin-1 alpha (IL1a) Biomarker Activity (AID 2283016); settings: primary human bronchial epithelial cells; actives raise or lower the signal
Procedure, shortened: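 Measured in human lung primary bronchial epithelial cells: IL-1a by ELISA at 24 h after dosing, with bidirectional fitting against DMSO.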

[6] = read-out: Monocyte Chemoattractant Protein-1 (MCP1), CCL2 (gene 6347); test: BSK_3C_MCP1: BioMAP Diversity Plus: 3C Assay for Monocyte Chemoattractant Protein-1 (MCP1) Biomarker Activity (AID 2283017); settings: primary human endothelial cells (HUVEC); actives raise or lower the signal
Procedure, shortened: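 Endothelial cells from human umbilical vein are dosed with chemical, cultured 24 h, then assayed for MCP-1 by ELISA; both increases and decreases are modelled against DMSO controls.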

[7] = read-out: Monocyte Chemoattractant Protein-1 (MCP1), CCL2 (gene 6347); test: BSK_4H_MCP1: BioMAP Diversity Plus: 4H Assay for Monocyte Chemoattractant Protein-1 (MCP1) Biomarker Activity (AID 2283018); settings: primary human endothelial cells (HUVEC); actives raise or lower the signal
Procedure, shortened: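 Primary human umbilical vein endothelium is exposed to chemical for 24 h before MCP-1 is assayed by ELISA. Concentration-response fitted bidirectionally relative to DMSO.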

[8] = read-out: Human Leukocyte Antigen - DR isotype (HLADR), HLA-DRA (gene 3122); test: BSK_3C_HLADR: BioMAP Diversity Plus: 3C Assay for Human Leukocyte Antigen - DR isotype (HLADR) Biomarker Activity (AID 2283019); settings: primary human endothelial cells (HUVEC); actives raise or lower the signal
Procedure, shortened: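 Endothelial cells from human umbilical vein are treated with test chemical; after 24 h, HLA-DR levels are measured by ELISA. Data are fitted in both directions using DMSO as the baseline.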

[9] = read-out: Interleukin-8 (IL8), CXCL8 (gene 3576); test: BSK_3C_IL8: BioMAP Diversity Plus: 3C Assay for Interleukin-8 (IL8) Biomarker Activity (AID 2283020); settings: primary human endothelial cells (HUVEC); actives raise or lower the signal
Procedure, shortened: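 Using DMSO-treated wells as the baseline, bidirectional curve fitting was applied to ELISA-measured IL-8 from human umbilical vein endothelial cultures sampled 24 h after compound addition.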

[10] = molecular target: human Vitamin D Receptor (VDR), VDR (gene 7421) (UniProt P11473); test: ATG_VDR_TRANS: Attagene TRANS-FACTORIAL HepG2 Assay for human Vitamin D Receptor (VDR) (AID 2283022; active = hit-call score of the fitted dose curve at least 0.9, where 1 is the maximum)
Chain of human Vitamin D Receptor (VDR), VDR (gene 7421) (P11473 whole entry, looked up, the tested form may be a part): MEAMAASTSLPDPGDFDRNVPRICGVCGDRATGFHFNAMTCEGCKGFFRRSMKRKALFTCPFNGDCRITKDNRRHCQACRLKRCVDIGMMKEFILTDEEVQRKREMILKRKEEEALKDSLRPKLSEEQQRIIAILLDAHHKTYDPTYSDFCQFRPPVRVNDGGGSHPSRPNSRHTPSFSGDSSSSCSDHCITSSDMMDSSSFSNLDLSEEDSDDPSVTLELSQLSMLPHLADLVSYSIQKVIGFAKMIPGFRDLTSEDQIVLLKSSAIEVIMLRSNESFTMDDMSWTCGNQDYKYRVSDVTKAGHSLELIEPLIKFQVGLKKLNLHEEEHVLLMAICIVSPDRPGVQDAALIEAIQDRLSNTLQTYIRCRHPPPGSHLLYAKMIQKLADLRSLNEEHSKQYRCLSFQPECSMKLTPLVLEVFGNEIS
Procedure, shortened: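 Fluorescence of labelled reporter cDNA fragments, resolved by capillary electrophoresis, gives mRNA induction after 24 h treatment of HepG2 cells carrying transfected Gal4-fusion reporter units. Activity is fitted in the positive direction with DMSO as baseline.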

[11] = BSK_3C_SRB: Viability Assessment in the BioMAP Diversity Plus: 3C Assay (AID 2283023); settings: primary human endothelial cells (HUVEC);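 note: cells read 24 h after compound dosing; fitted both ways against DMSO so a hit may be signal rise or drop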
Procedure, shortened: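 Cells were dosed with chemical, cultured 24 h, fixed with 10% TCA, stained with 0.1% SRB and read at 560 nm. Human umbilical vein endothelium was used; DMSO served as negative control and baseline.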

[12] = read-out: Matrix Metallopeptidase 1 (MMP1), MMP1 (gene 4312); test: BSK_BE3C_MMP1: BioMAP Diversity Plus: BE3C Assay for Matrix Metallopeptidase 1 (MMP1) Biomarker Activity (AID 2283024); settings: primary human bronchial epithelial cells; actives raise or lower the signal
Procedure, shortened: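 In this multiplexed primary-cell system, human bronchial epithelium received chemicals for 24 h before an ELISA for MMP1. Values reflect bidirectional fits normalised to the DMSO baseline.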

[13] = BSK_3C_Vis: BioMAP Diversity Plus: 3C Assay for Morphology Visualization (AID 2283025); settings: primary human endothelial cells (HUVEC);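 note: fitted both ways so gain or loss versus DMSO counts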;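 for AC50: light microscopy image of cell morphology used as background control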
Procedure, shortened: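 Light-microscopy morphology readout, 24 h exposure, human primary umbilical vein endothelium; analysed relative to DMSO with bidirectional fitting.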

[14] = read-out: Pselectin, SELP (gene 6403); test: BSK_4H_Pselectin: BioMAP Diversity Plus: 4H Assay for Pselectin Biomarker Activity (AID 2283026); settings: primary human endothelial cells (HUVEC); actives raise or lower the signal
Procedure, shortened: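 Bidirectional fits against DMSO gave the endpoint. Cells: primary human umbilical vein endothelium, chemical-treated for 24 h before ELISA detection of P-selectin.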

[15] = BSK_4H_SRB: Viability Assessment in the BioMAP Diversity Plus: 4H Assay (AID 2283027); settings: primary human endothelial cells (HUVEC);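 note: cells exposed to compound for 24 h before staining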;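 for AC50: curves fitted both ways versus DMSO so AC50 may be loss or gain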
Procedure, shortened: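 HUVEC, 24 h post-dose; 10% TCA fix, 0.1% SRB stain, A560 nm. Total protein = overt cytotoxicity, parallel to biomarker read. Bidirectional fit vs DMSO baseline.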

[16] = BSK_BE3C_SRB: Viability Assessment in the BioMAP Diversity Plus: BE3C Assay (AID 2283028); settings: primary human bronchial epithelial cells;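 for AC50: fitted both ways so AC50 may mark signal gain or loss versus DMSO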
Procedure, shortened: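 Overt cytotoxicity was assessed as total protein in confluent human primary bronchial epithelial cultures 24 h after chemical addition, using 0.1% sulforhodamine B staining read at 560 nm.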

[17] = read-out: Monokine induced gamma interferon (MIG), CXCL9 (gene 4283); test: BSK_3C_MIG: BioMAP Diversity Plus: 3C Assay for Monokine induced gamma interferon (MIG) Biomarker Activity (AID 2283021); settings: primary human endothelial cells (HUVEC); actives raise or lower the signal
Procedure, shortened: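 ELISA-measured MIG in dosed HUVEC 3C cultures at 24 h, analysed by bidirectional fitting with DMSO defining baseline activity.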

[18] = read-out: Thrombomodulin, THBD (gene 7056); test: BSK_3C_Thrombomodulin: BioMAP Diversity Plus: 3C Assay for Thrombomodulin Biomarker Activity (AID 2283029); settings: primary human endothelial cells (HUVEC); actives raise or lower the signal
Procedure, shortened: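 In a multiplexed primary-cell system, human umbilical vein endothelium received chemical and was assayed 24 h later for thrombomodulin by ELISA. Parallel cultures were SRB-stained (0.1% SRB after 10% TCA fixation, read at 560 nm) to flag cytotoxicity.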

[19] = molecular target: human Thyroid Receptor alpha (THRa1), THRA (gene 7067) (UniProt P10827); test: ATG_THRa1_TRANS: Attagene TRANS-FACTORIAL HepG2 Assay for human Thyroid Receptor alpha (THRa1) (AID 2283014; active = hit-call score of the fitted dose curve at least 0.9, where 1 is the maximum)
Chain of human Thyroid Receptor alpha (THRa1), THRA (gene 7067) (P10827 whole entry, looked up, the tested form may be a part): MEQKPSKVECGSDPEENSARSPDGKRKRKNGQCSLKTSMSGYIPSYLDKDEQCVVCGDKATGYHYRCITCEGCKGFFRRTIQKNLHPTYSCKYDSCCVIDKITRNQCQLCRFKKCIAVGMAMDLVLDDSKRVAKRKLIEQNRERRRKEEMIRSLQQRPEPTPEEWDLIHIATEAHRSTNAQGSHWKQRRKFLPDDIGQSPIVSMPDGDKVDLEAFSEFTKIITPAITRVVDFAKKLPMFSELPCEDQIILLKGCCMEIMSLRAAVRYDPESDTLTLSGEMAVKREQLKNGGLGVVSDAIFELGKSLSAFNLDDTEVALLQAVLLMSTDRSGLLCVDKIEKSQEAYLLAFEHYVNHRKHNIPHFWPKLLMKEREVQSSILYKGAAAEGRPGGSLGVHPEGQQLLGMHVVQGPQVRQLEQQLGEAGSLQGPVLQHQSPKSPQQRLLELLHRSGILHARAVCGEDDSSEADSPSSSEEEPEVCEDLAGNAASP
Procedure, shortened: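 First, HepG2 cells receive multiple GAL4-UAS reporter units and the chimeric receptor. They are then dosed for 24 h, after which RNA is reverse-transcribed, amplified, labelled, HpaI-cut and sized by capillary electrophoresis; gain relative to DMSO is scored.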

[20] = molecular target: Retinoic acid receptor RXR-alpha (Homo sapiens) (UniProt P19793); test: ATG_RXRa_TRANS: Attagene TRANS-FACTORIAL HepG2 Assay for human Retinoid X Receptor alpha (RXRa) (AID 2283012; active = hit-call score of the fitted dose curve at least 0.9, where 1 is the maximum)
Chain of Retinoic acid receptor RXR-alpha (Homo sapiens) (P19793 whole entry, looked up, the tested form may be a part): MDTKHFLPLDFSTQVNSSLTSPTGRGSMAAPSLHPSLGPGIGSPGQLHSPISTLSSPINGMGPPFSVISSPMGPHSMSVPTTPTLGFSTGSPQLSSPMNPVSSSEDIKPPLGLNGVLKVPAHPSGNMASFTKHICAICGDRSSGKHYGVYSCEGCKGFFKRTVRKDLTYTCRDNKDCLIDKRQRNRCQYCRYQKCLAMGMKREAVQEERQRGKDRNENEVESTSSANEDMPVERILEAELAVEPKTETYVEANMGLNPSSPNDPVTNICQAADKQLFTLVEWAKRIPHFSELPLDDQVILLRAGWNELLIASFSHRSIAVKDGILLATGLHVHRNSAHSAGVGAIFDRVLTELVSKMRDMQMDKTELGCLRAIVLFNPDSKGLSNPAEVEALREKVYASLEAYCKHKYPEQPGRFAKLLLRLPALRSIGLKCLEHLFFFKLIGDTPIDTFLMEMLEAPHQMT
Procedure, shortened: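 Chimeric NR-GAL4 trans-activation in HepG2, 24 h treatment; reporter transcripts quantified by fluorescence on capillary electrophoresis, analysed for upward change from DMSO.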

Measured: AC50

Chain of E-selectin (Homo sapiens) (P16581 whole entry, looked up): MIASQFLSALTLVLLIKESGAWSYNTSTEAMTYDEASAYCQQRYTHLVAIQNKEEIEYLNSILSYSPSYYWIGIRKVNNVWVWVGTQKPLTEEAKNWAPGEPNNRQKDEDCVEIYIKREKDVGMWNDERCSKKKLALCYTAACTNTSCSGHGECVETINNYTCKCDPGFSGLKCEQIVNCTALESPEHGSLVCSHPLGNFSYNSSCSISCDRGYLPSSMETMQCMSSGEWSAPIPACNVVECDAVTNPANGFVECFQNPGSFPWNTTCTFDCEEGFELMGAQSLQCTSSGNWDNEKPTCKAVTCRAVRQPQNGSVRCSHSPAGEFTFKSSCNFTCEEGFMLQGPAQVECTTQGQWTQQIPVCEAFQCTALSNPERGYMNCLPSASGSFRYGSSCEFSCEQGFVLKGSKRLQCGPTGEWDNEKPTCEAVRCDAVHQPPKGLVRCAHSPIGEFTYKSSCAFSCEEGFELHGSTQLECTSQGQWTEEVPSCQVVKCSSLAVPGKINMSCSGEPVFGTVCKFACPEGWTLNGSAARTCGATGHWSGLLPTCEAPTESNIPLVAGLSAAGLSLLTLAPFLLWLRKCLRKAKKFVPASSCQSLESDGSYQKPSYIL

CCN(CC)C(=S)SSC(=S)N(CC)CC
inactive: [1] | [2] | [3] | [10]
active: [4] 34.8 µM | [5] 16.3 µM | [6] 30.6 µM | [7] 24.6 µM | [8] 12.4 µM | [9] 31.2 µM | [11] 27.8 µM | [12] 25.5 µM | [13] 39.8 µM | [14] 20 µM | [15] 31.7 µM | [16] 34.6 µM

FC(F)(F)C(F)(F)C(F)(F)C(F)(F)C(F)(F)C(F)(F)I
inactive: [1] | [2] | [3] | [4] | [5] | [6] | [7] | [8] | [9] | [17] | [10] | [11] | [12] | [14] | [15] | [16] | [18]
active: [3] 91.3 µM

OCc1c[nH]c2ccccc12
active: [3] 9.59 µM | [4] 24.6 µM | [11] 11.5 µM | [12] 0.297 µM | [13] 37.5 µM
inactive: [1] | [2] | [3] | [19] | [5] | [6] | [7] | [9] | [17] | [10] | [14] | [15] | [16] | [18]

O=C(Cl)C(F)(F)C(F)(F)C(F)(F)C(=O)Cl
not listed: [8] | [13] | [19]
inactive: all other assays above

O=S(=O)(O)c1ccc(N=Nc2c(O)ccc3cc(S(=O)(=O)O)ccc23)cc1
not listed: [2] | [8]
inactive: all other assays above

CCOC(N)=O
not listed: [3] | [10] | [19] | [20]
inactive: all other assays above

C[C@]12C=CC(=O)C=C1CC[C@H]1[C@@H]3C[C@@H](O)[C@](O)(C(=O)CO)[C@@]3(C)C[C@H](O)[C@@]12F
inactive: all assays above
